Screen size: about 39,000 compounds; about 3,300 (8.5%) were called active. What follows is part of a selection rich in actives, with near analogues and random picks from the rest.

The test relates to HepG2. Kind of test: cytotoxicity call (relative viability < 0.9). Particulars: 10 µM.
For `C[C@@H]1CCCCO[C@@H](CN(C)Cc2ccncc2)[C@H](C)CN([C@H](C)CO)C(=O)c2cc(NC(=O)C3CCCCC3)ccc2O1`, the cytotoxicity call was “inactive”.

Regarding `O=C(C[C@@H]1CC[C@H]2[C@@H](COC[C@H](O)CN2C(=O)Nc2cccc(Cl)c2)O1)NCc1ccccc1F`, the cytotoxicity call was “inactive”.

Consider `C[C@H]1CN([C@@H](C)CO)C(=O)Cc2cc(NC(=O)Nc3cccc4ccccc34)ccc2O[C@H]1CN(C)S(=O)(=O)c1ccc(F)cc1`, for which the cytotoxicity call was “inactive”.

In the case of `Cc1ccc(S(=O)(=O)N(C)C[C@H]2Oc3c(NC(=O)Nc4cccc5ccccc45)cccc3C(=O)N([C@@H](C)CO)C[C@H]2C)cc1`, the cytotoxicity call is “inactive”.

In the case of `C[C@H]1CN([C@@H](C)CO)C(=O)Cc2cc(NC(=O)Nc3cccc4ccccc34)ccc2O[C@H]1CN(C)S(=O)(=O)c1ccc(Cl)cc1`, the cytotoxicity call was “active”.

For `C[C@@H]1CN([C@@H](C)CO)C(=O)c2cc(C#Cc3ccccc3)cnc2O[C@@H]1CN(C)C(=O)CCN1CCCCC1`, the cytotoxicity call is “inactive”.

For the compound `C[C@H]1CN([C@@H](C)CO)C(=O)c2c(c3ccccc3n2C)-c2ccccc2CO[C@@H]1CN(C)CC1CCCCC1`, the cytotoxicity call was “active”.

Regarding `C[C@@H]1CCCCO[C@@H](CN(C)Cc2ccc(Cl)c(Cl)c2)[C@@H](C)CN([C@H](C)CO)C(=O)c2cc(NC(=O)Nc3ccccc3)ccc2O1`, the cytotoxicity call is “inactive”.

Consider `CO[C@@H]1CN(C)C(=O)c2ccc(NC(=O)Nc3ccccc3F)cc2OC[C@H](C)N(Cc2ccccc2C(=O)O)C[C@H]1C`, for which the cytotoxicity call was “inactive”.

For the compound `C[C@@H]1CCCCO[C@@H](CN(C)S(C)(=O)=O)[C@H](C)CN([C@@H](C)CO)C(=O)c2cc(NC(=O)Nc3ccc(C(F)(F)F)cc3)ccc2O1`, the cytotoxicity call was “inactive”.

Consider `C[C@H](CO)N1C[C@H](C)[C@H](CN(C)C(=O)c2ccc(N3CCN(C)CC3)cc2)OCc2cnnn2CCCC1=O`, for which the cytotoxicity call was “inactive”.

`COc1ccc([C@@H]2C/C=C\C[C@@H](c3cccc(Cl)c3)NC(=O)[C@@H](c3ccccc3)CC(=O)N2)c(OC)c1`: the cytotoxicity call was “inactive”.

As for `C[C@@H]1CN([C@H](C)CO)C(=O)Cc2cc(NC(=O)NC3CCCCC3)ccc2O[C@H]1CN(C)Cc1ccc(-c2ccccc2)cc1`, the cytotoxicity call was “active”.

As for `COc1ccc(S(=O)(=O)Nc2ccc3c(c2)CC(=O)N([C@@H](C)CO)C[C@H](C)[C@H](CN(C)Cc2ccc(Oc4ccccc4)cc2)O3)cc1`, the cytotoxicity call was “inactive”.

Take `O=C(Nc1ccccc1)c1ccccc1`: the cytotoxicity call was “inactive”.

In the case of `COc1ccc(S(=O)(=O)N(C)C)cc1`, the cytotoxicity call is “inactive”.

Take `COc1ccc(S(=O)(=O)Nc2ccc3c(c2)C(=O)N([C@H](C)CO)C[C@@H](C)[C@H](CN(C)S(=O)(=O)c2ccc(Cl)cc2)OCCCC[C@@H](C)O3)cc1`: the cytotoxicity call is “inactive”.

As for `CCc1c(C)[nH]c(N2CCOCC2)nc1=O`, the cytotoxicity call is “inactive”.

As for `C#CC1(O)CCC2C3CCc4cc(OC5CCCC5)ccc4C3CCC21C` (configuration not stated), the cytotoxicity call is “inactive”.

Consider `COc1ccc(NC(=O)N(C)C[C@@H]2Oc3ncc(C#CC(C)C)cc3C(=O)N([C@@H](C)CO)C[C@@H]2C)cc1`, for which the cytotoxicity call was “inactive”.

Turning to `C[C@H](CO)N1C[C@H](C)[C@@H](CN(C)C(=O)Nc2cccc3ccccc23)Oc2c(NC(=O)c3nc4ccccc4s3)cccc2C1=O`, the cytotoxicity call was “active”.

For `C[C@@H]1CCCCO[C@@H](CN(C)Cc2ccc(Cl)c(Cl)c2)[C@H](C)CN([C@H](C)CO)C(=O)c2cc(NC(=O)Nc3ccc4c(c3)OCO4)ccc2O1`, the cytotoxicity call was “inactive”.

For `CO[C@@H]1CN(C)C(=O)c2ccc(NC(=O)Nc3ccc(Cl)cc3)cc2OC[C@H](C)N(C(=O)Nc2c(C)noc2C)C[C@@H]1C`, the cytotoxicity call was “inactive”.

`C[C@H]1CCCCO[C@H](CN(C)CC2CC2)[C@@H](C)CN([C@@H](C)CO)C(=O)c2cc(NC(=O)Nc3ccc(C(F)(F)F)cc3)ccc2O1`: the cytotoxicity call was “inactive”.

In the case of `C[C@H](CO)N1C[C@H](C)[C@@H](CN(C)Cc2ccc(C(F)(F)F)cc2)Oc2ccc(NC(=O)Nc3ccc4c(c3)OCO4)cc2C1=O`, the cytotoxicity call is “inactive”.

With `O=c1cc(-c2ccccc2)oc2ccc(O)cc12`, the cytotoxicity call is “inactive”.

`C[C@H]1C/C(=C\N(C)C)C(=O)C1=O`: the cytotoxicity call was “active”.

Take `C[C@H](CO)N1C[C@H](C)[C@@H](CN(C)C(=O)CCN2CCCCC2)Oc2ncc(C#Cc3ccccc3)cc2C1=O`: the cytotoxicity call is “inactive”.

With `C[C@@H]1CN([C@H](C)CO)C(=O)c2cc(NC(=O)CCCN(C)C)ccc2O[C@@H](C)CCCCO[C@@H]1CN(C)Cc1ccc(C(F)(F)F)cc1`, the cytotoxicity call was “inactive”.

Turning to `C[C@@H]1CCCCO[C@H](CN(C)Cc2ccc(C(F)(F)F)cc2)[C@H](C)CN([C@@H](C)CO)C(=O)c2cc(NC(=O)Nc3ccccc3)ccc2O1`, the cytotoxicity call was “active”.

As to `CC(C)NCC(O)c1cc(O)cc(O)c1` (configuration not stated), the cytotoxicity call was “active”.

Regarding `CCOC(=O)CCCCCC(=O)Nc1ccc2c(c1)C(=O)N([C@@H](C)CO)C[C@@H](C)[C@H](CN(C)S(=O)(=O)c1cccs1)OCCCC[C@H](C)O2`, the cytotoxicity call is “inactive”.

For the compound `C[C@@H]1CN([C@H](C)CO)S(=O)(=O)c2ccc(C#CCN(C)C)cc2O[C@H]1CN(C)C(=O)Nc1ccccc1F`, the cytotoxicity call is “inactive”.

As to `O=C(N[C@H](c1ccc(Cl)cc1)c1cnccn1)C1CCN(Cc2ccc(Oc3ccccc3)cc2)CC1`, the cytotoxicity call is “active”.

Consider `C[C@@H]1CN([C@H](C)CO)S(=O)(=O)c2ccc(Br)cc2O[C@@H]1CN(C)CC1CCOCC1`, for which the cytotoxicity call is “inactive”.

As for `COCC(=O)N(C)C[C@H]1Oc2cc(C#C[C@@H](C)O)ccc2S(=O)(=O)N([C@H](C)CO)C[C@@H]1C`, the cytotoxicity call is “inactive”.

For `Cc1cc(C)c2nnc(SCC(=O)O)n2n1`, the cytotoxicity call is “inactive”.

For the compound `C[C@@H]1CCCCO[C@H](CN(C)Cc2ccc(Cl)c(Cl)c2)[C@H](C)CN([C@@H](C)CO)C(=O)c2cc(NC(=O)C3CCCCC3)ccc2O1`, the cytotoxicity call was “inactive”.

Regarding `CO[C@@H]1[C@@H](O[C@@H]2O[C@H](C)[C@@H](O[C@H]3C[C@@](C)(O)[C@@H](O)[C@H](C)O3)[C@H](N(C)C)[C@H]2O)[C@@H](CC=O)C[C@@H](C)[C@@H](O[C@H]2CC[C@H](N(C)C)[C@@H](C)O2)/C=C/C=C/C[C@@H](C)OC(=O)C[C@H]1O`, the cytotoxicity call was “inactive”.

With `Cc1ccc(S(N)(=O)=O)cc1`, the cytotoxicity call is “inactive”.

On to `Cc1ccc(S(=O)(=O)N(C)C[C@@H]2Oc3c(NC(=O)Nc4cccc5ccccc45)cccc3C(=O)N([C@@H](C)CO)C[C@H]2C)cc1`, for which the cytotoxicity call was “inactive”.

Consider `Nc1c(C(=O)O)cnc2nc(N3CCOCC3)nn12`, for which the cytotoxicity call was “inactive”.

Take `Cc1ccc(S(=O)(=O)Nc2ccc3c(c2)C(=O)N([C@H](C)CO)C[C@H](C)[C@@H](CN(C)Cc2ccc(C(F)(F)F)cc2)OCCCC[C@@H](C)O3)cc1`: the cytotoxicity call was “inactive”.

As to `O=c1cc(Cl)[nH]c(=O)[nH]1`, the cytotoxicity call is “inactive”.

For the compound `C[C@H](CO)N1C[C@H](C)[C@H](CN(C)Cc2ccc(C(F)(F)F)cc2)OCCCC[C@H](C)Oc2ccc(NC(=O)Nc3ccc4c(c3)OCO4)cc2C1=O`, the cytotoxicity call was “inactive”.

As for `O=C(NCC[C@H]1CC[C@H](NS(=O)(=O)c2cccc(F)c2)[C@H](CO)O1)C1CC1`, the cytotoxicity call is “inactive”.

Consider `C[C@@H]1CN([C@H](C)CO)C(=O)Cc2cc(NC(=O)Nc3ccc(C(F)(F)F)cc3)ccc2O[C@H]1CN(C)Cc1ccc(Oc2ccccc2)cc1`, for which the cytotoxicity call is “inactive”.

Turning to `COc1ccc([Si](C)(C)[C@H]2[C@H](CCO)O[C@@]3(C(=O)N(Cc4ccccc4)c4ccc(N5CCCCC5=O)cc43)[C@@H]2C)cc1`, the cytotoxicity call is “inactive”.

For `C[C@H]1CN([C@@H](C)CO)C(=O)c2cccc(NC(=O)Nc3ccc(F)cc3)c2O[C@@H]1CN(C)S(=O)(=O)c1cn(C)cn1`, the cytotoxicity call was “active”.

On to `CCNC(=O)[C@@H]1CCCN1C(=O)[C@H](CCCN=C(N)N)NC(=O)[C@H](CC(C)C)NC(=O)[C@@H](Cc1c[nH]c2ccccc12)NC(=O)[C@H](Cc1ccc(O)cc1)NC(=O)[C@H](CO)NC(=O)[C@H](Cc1c[nH]c2ccccc12)NC(=O)[C@H](Cc1c[nH]cn1)NC(=O)[C@@H]1CCC(=O)N1`, for which the cytotoxicity call is “inactive”.

With `C[C@@H]1CCCCO[C@H](CN(C)CC2CCCCC2)[C@H](C)CN([C@H](C)CO)C(=O)c2cc(NC(=O)C3CCCCC3)ccc2O1`, the cytotoxicity call is “inactive”.

`C[C@@H]1CN([C@H](C)CO)C(=O)c2cccc(NS(=O)(=O)c3cn(C)cn3)c2O[C@H]1CN(C)Cc1ccc2c(c1)OCO2`: the cytotoxicity call is “inactive”.

For `C[C@@H]1CCCCO[C@@H](CN(C)C(=O)c2ccncc2)[C@H](C)CN([C@H](C)CO)C(=O)c2cc(NS(=O)(=O)c3cn(C)cn3)ccc2O1`, the cytotoxicity call is “inactive”.

On to `C[C@H]1CN([C@@H](C)CO)C(=O)Cc2cc(NS(=O)(=O)c3cccs3)ccc2O[C@H]1CN(C)Cc1ccc(Cl)c(Cl)c1`, for which the cytotoxicity call is “active”.

In the case of `C[C@H]1CN([C@@H](C)CO)C(=O)c2cccc(NC(=O)Nc3cccc4ccccc34)c2O[C@@H]1CN(C)S(=O)(=O)c1cccs1`, the cytotoxicity call was “inactive”.

Turning to `C[C@@H]1CN([C@H](C)CO)C(=O)c2cc(C#CCN(C)C)cnc2O[C@@H]1CN(C)C(=O)Nc1cccc(F)c1`, the cytotoxicity call is “inactive”.

In the case of `C[C@H](CO)N1C[C@H](C)[C@H](CN(C)Cc2ccc(Cl)c(Cl)c2)Oc2ccc(NC(=O)NC3CCCCC3)cc2C1=O`, the cytotoxicity call is “inactive”.
